Screens from PubChem BioAssay.
The list is not random: actives were taken first. Their share in the collection is about 1.3%.
S1P2 agonist: S1P2 (human) receptor agonism; O95136; S1P2-expressing cell line, agonist reporter read-out; activation, % at 4.5 µM; 0.46% of 97,000 active; in the data active = activation above about 16%;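 also: 0% = vehicle low control and 100% = maximal reference agonist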
Target sequence (O95136 whole entry, looked up): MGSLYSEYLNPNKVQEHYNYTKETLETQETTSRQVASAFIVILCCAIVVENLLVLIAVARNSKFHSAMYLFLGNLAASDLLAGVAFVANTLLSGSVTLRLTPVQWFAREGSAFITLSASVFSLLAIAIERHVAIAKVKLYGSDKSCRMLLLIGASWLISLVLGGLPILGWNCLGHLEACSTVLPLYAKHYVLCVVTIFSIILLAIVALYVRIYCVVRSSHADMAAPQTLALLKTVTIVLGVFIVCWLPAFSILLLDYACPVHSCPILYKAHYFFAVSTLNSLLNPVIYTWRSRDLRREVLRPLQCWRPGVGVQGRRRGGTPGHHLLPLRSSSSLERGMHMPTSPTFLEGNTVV
cytoskel mod: alters cytoskeleton assembly in HUVEC cells | HUVEC TNFa F-actin phalloidin imaging, high content | inhibition, % at 2 µM | 0.18% of 91,000 active;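 active = inhibition above the batch mean plus 3 SD and confirmed as a hit by visual image inspection, cut at about 30% in these data, passing the limit was not always enough; inconclusive = above the inhibition threshold but rejected on visual inspection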
GALR2 agonist: agonists of human galanin receptor 2 (GALR2); GALR2-expressing cells, agonist activation read-out; activation, % (no concentration beside the values); 0.48% of 140,000 active; AID 803; in the data active = activation above about 5%, passing the limit was not always enough;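 also: 0% = vehicle buffer wells and 100% = reference agonist at full effect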
GALR2 antag: antagonists of human galanin receptor 2 (GALR2); O43603; GALR2-expressing cells, antagonist mode; inhibition, % at 4 µM; 0.39% of 140,000 active; AID 828;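 also: cells stimulated with galanin 1-16 at roughly its EC80; 0% = agonist challenge control and 100% = basal control without agonist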
S1P2 blocker: antagonists of human S1P2 receptor. cell-based S1P2 antagonist assay, inhibition at 5 uM. inhibition, % at 5 µM. 0.21% of 97,000 active; in the data active = inhibition above about 45%;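 also: CRE beta-lactamase reporter cells expressing human S1P2 stimulated with S1P; 0% = agonist at EC80 alone and 100% = agonist plus reference antagonist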
GALR2 blk conf: confirmation of human galanin receptor 2 (GALR2) antagonists. 60% of 480 active. shares compounds with GALR2 antag. inhibition, % at 4 µM. GALR2-expressing cells, antagonist mode, inhibition. AID 866;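 also: cells stimulated with galanin at about its EC80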
BLA inh counter: beta-lactamase inhibition, GALR2 counterscreen | shares compounds with GALR2 antag | CHO NFAT-BLA reporter, beta-lactamase FRET, thapsigargin-stimulated | inhibition, % at 4.2 µM | 36% of 480 active | AID 867;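 active = inhibition above the mean inhibition across tested compounds plus 3 SD, cut at about 27% in these data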;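 also: 0% = 500 nM thapsigargin stimulated wells and 100% = unstimulated BSA only wells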
An asterisk follows results filed as active; ? = inconclusive; · = no result shown; ! = not active in a repeat. Rule as the data show it, unless noted: active = inhibition above about 27%; inactive = the rest.

SMILES	S1P2 agonist	cytoskel mod	GALR2 agonist	GALR2 antag	S1P2 blocker	GALR2 blk conf	BLA inh counter
Cc1ccc2nsnc2c1NC(=O)c1ccc2c(c1)OCCO2	-3	·	-4	38*	-9	5	4
Cc1ccc(S(=O)(=O)NC(C(=O)Oc2ccc3c(C(F)(F)F)cc(=O)oc3c2)c2ccccc2)cc1 (stereo unspecified)	·	·	0	35*	·	25	31*
Nc1c(C(=O)Nc2ccccc2F)sc2nc(-c3ccco3)ccc12	-8	7	-1	31*	34	27	22
Nc1nc(SCC(=O)Nc2ccccc2)nc2nc3c(cc12)CCCC3	·	·	0	4	·	·	·
N#C/C(=C\c1cccs1)c1nc2ccccc2[nH]1	·	·	-1	32*	·	30*	8
CCCCOc1ccccc1C1C(C(=O)OC)=C(C)N(C)C(C)=C1C(=O)OC	-1	-3	-2	-1	-20	·	·
O=C(N/N=C/C(Br)=C\c1ccccc1)c1n[nH]c2c1CCC2	-2	-10	3	33*	-8	38*	61*
COCCCN(C(=O)c1ccco1)c1nc(-c2cc(OC)ccc2OC)cs1	-2	0	-1	85*	-3	5	12
CCNc1nc(NCC)n2c(SCc3ccc(F)cc3)nnc2n1	-2	-37	-1	-7	4	·	·
CCC(=O)N(CCCN(C)C)c1nc(-c2cc(OC)ccc2OC)cs1	-4	19	-1	6	3	·	·
COc1cccc(CN2C(=O)c3cccc(N)c3C2=O)c1	·	·	2	31*	·	8	12
Cc1cc(C(=O)OCC(=O)Nc2ccccc2[N+](=O)[O-])c2ccccc2n1	·	·	-1	40*	·	11	9
COc1ccccc1N1CCN(C2CCN(C(=O)COc3cccc(C)c3)CC2)CC1	·	·	-1	1	·	·	·
COc1ccc(COc2cc(-c3cccc(OC)c3)nc3ccc(NC(=O)c4ccc(N(C)C)cc4)cc23)cc1	·	·	-3	27*	·	16	10
CCCCOC(=O)C(C#N)c1nc2ccccc2nc1N1CCOCC1 (stereo unspecified)	-3	44	-2	4	-11	·	·
COc1ccc(C(=O)c2sc3nc(-c4ccccc4)ccc3c2N)cc1	·	·	-2	32*	·	42*	49*
O=C(c1ccc(S(=O)(=O)c2ccc(F)cc2)c([N+](=O)[O-])c1)N1CCCCCC1	·	·	-1	31*	·	37*	14
CC1CCN(c2ccc(NC(=S)NC(=O)c3ccc(-c4cccc([N+](=O)[O-])c4)o3)cc2)CC1	-4	1	-2	6	-16	·	·
CCCCOc1ccc(Br)cc1CSC(=N)N	·	·	0	36*	·	37*	66*
CC(=O)/C=C/n1c(=S)oc2ccccc21	·	·	-2	42*	·	77*	65*
COc1cccc(C(=O)c2sc(NC(C)C)nc2N)c1	·	·	-3	40*	·	10	-2
CCOC(=O)c1cnn(-c2nc3c(C)cccc3s2)c1C	-4	36*	-4	32*	6	-1	4
COc1ccccc1C(=O)N1CCN(c2cccc(Cl)c2)CC1	-4	·	-1	6	3	·	·
Cc1cccc(C)c1Nc1nnc(SC(C)C(=O)Nc2c(C)n(C)n(-c3ccccc3)c2=O)s1 (stereo unspecified)	·	·	0	-1	·	·	·
Cc1cccc(NC(=S)NC(=O)c2ccco2)n1	·	·	-1	7	·	·	·
SMILES	S1P2 agonist	cytoskel mod	GALR2 agonist	GALR2 antag	S1P2 blocker	GALR2 blk conf	BLA inh counter
Cc1ccc(N(NC(=O)C(O)(c2ccccc2)c2ccccc2)C(=O)CCl)cc1	·	·	-2	48*	·	37*	56*
CCn1c(SCC(=O)Nc2ccccc2)nc2c1c(=O)n(C)c(=O)n2C	-3	-1	0	10	-21	·	·
O=C(CN1CCN(c2ccccc2)CC1)N/N=C/c1cccc(F)c1	·	·	-2	-4	·	·	·
C/C(=N\Nc1ccc([N+](=O)[O-])cc1)c1cccc(N)c1	-8	2	-2	30*	14	31*	16
CCCn1nc(C(=O)NC2CCCc3ccccc32)c2ccccc2c1=O (stereo unspecified)	·	·	0	-2	·	·	·
C=C1C(=O)[C@@]23[C@H](O)C[C@@H]4C(C)(C)CC[C@H](O)[C@@]4(C)[C@@H]2CC[C@@H]1[C@H]3O	·	·	0	38*	·	38*	58*
Cc1nn(-c2ccc(F)cc2)c(Cl)c1/C=C1\C(=O)Nc2ccccc21	·	·	0	23	·	·	·
Cc1cccc(CSc2cccc3cccnc23)c1	-5	-34	-1	29*	29	24	19
Cc1c(C(=O)Nc2ccncc2)sc2nc(-c3ccccc3)cn12	·	·	0	28*	·	17	8
O=c1c(Cl)c(Cl)cnn1-c1ccccc1	·	·	-3	88*	·	92*	78*
NC(=O)CSc1nnc(CCc2nc3ccccc3[nH]2)n1-c1ccccc1	-2	-9	-1	15	-2	·	·
COc1ccc(O)c(/C=N/NC(=S)Nc2cccc(S(=O)(=O)N(C)C)c2)c1	·	·	-1	35*	·	21	13
CC1=C/C(=N\OS(=O)(=O)c2ccccc2)C(C)=CC1=O	-4	8	-3	63*	98*	74*	36*
N/C(=N\c1nc2c(c(=O)[nH]1)CCC2)Nc1ccccc1	·	·	-1	8	·	·	·
COc1ccccc1-n1c(SCC(=O)c2ccc(O)cc2O)nc2cc([N+](=O)[O-])ccc21	·	·	-1	15	·	·	·
CCN(CC)CC(=O)N1c2ccccc2Sc2ccc(Cl)cc21	-6	-20	-1	29*	8	16	7
Cc1cc(C(=O)COC(=O)c2ccccc2O)c(C)n1Cc1cccs1	0	-25	-3	-1	-11	·	·
O=S(=O)(Nc1cc(Sc2cccc3cccnc23)c(O)c2ccccc12)c1ccccc1	·	·	0	31*	·	24	10
NC(=O)C1CCN(C2=C(Cl)C(=O)c3ccccc3C2=O)CC1	-7	18	0	34*	45	50*	37*
CC[C@@H](NS(=O)(=O)c1ccc(C)cc1)C(=O)Oc1ccc2c3c(c(=O)oc2c1)CCC3	·	·	1	-27	·	·	·
NC(=O)C1CCN(C(=O)Nc2ccccc2)CC1	-1	17	-2	0	-23	·	·
Cc1nn(CC(=O)Nc2ccccc2)c(=O)c2ccccc12	-6	·	-1	1	-4	·	·
O=C(Nc1ccccc1C(=O)NCc1ccccc1)c1ccccc1	-4	-16	-2	7	18	·	·
CCCCCCCCNc1ncnc2ccccc12	-3	13	-1	39*	78*	54*	18
